# Source: paper PMC11062922 (Nature Chemical Biology, 2023)
# Assays:
# [1] = tested on: ADCK5; settings: read-out: apparent Kd; compound concentrations:100 nM and 1000 nM (sheet 'Lestaurtinib' of Supplementary Table 1),run:Lestaurtinib_02443_R1,Plate:MR009; n = 1
# [2] = tested on: CSNK2A1;CSNK2A3; settings: read-out: apparent Kd; compound concentrations:100 nM and 1000 nM (sheet 'Lestaurtinib' of Supplementary Table 1),run:Lestaurtinib_02422_R1,Plate:MR006; n = 1
# [3] = tested on: DAPK3; settings: read-out: apparent Kd; compound concentrations:100 nM and 1000 nM (sheet 'Lestaurtinib' of Supplementary Table 1),run:Lestaurtinib_02443_R1,Plate:MR009; n = 1
# [4] = tested on: HCK; settings: read-out: apparent Kd; compound concentrations:100 nM and 1000 nM (sheet 'Lestaurtinib' of Supplementary Table 1),run:Lestaurtinib_02422_R1,Plate:MR006; n = 1
# [5] = tested on: MAPK14; settings: read-out: apparent Kd; compound concentrations:100 nM and 1000 nM (sheet 'Lestaurtinib' of Supplementary Table 1),run:Lestaurtinib_02422_R1,Plate:MR006; n = 1
# [6] = tested on: PRKACG; settings: read-out: apparent Kd; compound concentrations:100 nM and 1000 nM (sheet 'Lestaurtinib' of Supplementary Table 1),run:Lestaurtinib_02422_R1,Plate:MR006; n = 1
# [7] = tested on: PRKDC; settings: read-out: apparent Kd; compound concentrations:100 nM and 1000 nM (sheet 'Lestaurtinib' of Supplementary Table 1),run:Lestaurtinib_02422_R1,Plate:MR006; n = 1
# [8] = tested on: STK10; set-up: species or system human, MV4-11 + K-562 + COLO205 + SK-N-BE2 + OVCAR-8; settings: read-out: apparent Kd; compound concentrations: 100 nM and 1000 nM (sheet 'Samples'), CATDS: 0.394091035560725; n = 1
# [9] = tested on: RIPK3; set-up: species or system human, MV4-11 + K-562 + COLO205 + SK-N-BE2 + OVCAR-8; settings: read-out: apparent Kd; compound concentrations: 100 nM and 1000 nM (sheet 'Samples'), CATDS: 0.41855483652365999; n = 1
# [10] = tested on: PRKX;PRKY; set-up: species or system human, MV4-11 + K-562 + COLO205 + SK-N-BE2 + OVCAR-8; settings: read-out: apparent Kd; compound concentrations: 100 nM and 1000 nM (sheet 'Samples'), CATDS: 0.167379705383528; n = 1
# [11] = tested on: PRKAG1; set-up: species or system human, MV4-11 + K-562 + COLO205 + SK-N-BE2 + OVCAR-8; settings: read-out: apparent Kd; compound concentrations:100 nM and 1000 nM (sheet 'Samples'); n = 1
# [12] = tested on: PRKAG2; set-up: species or system human, MV4-11 + K-562 + COLO205 + SK-N-BE2 + OVCAR-8; settings: read-out: apparent Kd; compound concentrations:100 nM and 1000 nM (sheet 'Samples'); n = 1
# [13] = tested on: PRKCZ; set-up: species or system human, MV4-11 + K-562 + COLO205 + SK-N-BE2 + OVCAR-8; settings: read-out: apparent Kd; compound concentrations:100 nM and 1000 nM (sheet 'Samples'); n = 1
# [14] = tested on: PRKCQ; set-up: species or system human, MV4-11 + K-562 + COLO205 + SK-N-BE2 + OVCAR-8; settings: read-out: apparent Kd; compound concentrations: 100 nM and 1000 nM (sheet 'Samples'), CATDS: 1; n = 1
# [15] = tested on: PRKG1; set-up: species or system human, MV4-11 + K-562 + COLO205 + SK-N-BE2 + OVCAR-8; settings: read-out: apparent Kd; compound concentrations:100 nM and 1000 nM (sheet 'Samples'); n = 1
# [16] = tested on: PRKD2; set-up: species or system human, MV4-11 + K-562 + COLO205 + SK-N-BE2 + OVCAR-8; settings: read-out: apparent Kd; compound concentrations:100 nM and 1000 nM (sheet 'Samples'); n = 1
# [17] = tested on: PRKD3; set-up: species or system human, MV4-11 + K-562 + COLO205 + SK-N-BE2 + OVCAR-8; settings: read-out: apparent Kd; compound concentrations:100 nM and 1000 nM (sheet 'Samples'); n = 1
# [18] = tested on: TGFBR1; set-up: species or system human, MV4-11 + K-562 + COLO205 + SK-N-BE2 + OVCAR-8; settings: read-out: apparent Kd; compound concentrations:100 nM and 1000 nM (sheet 'Samples'); n = 1
# [19] = tested on: TGFBR2; set-up: species or system human, MV4-11 + K-562 + COLO205 + SK-N-BE2 + OVCAR-8; settings: read-out: apparent Kd; compound concentrations:100 nM and 1000 nM (sheet 'Samples'); n = 1
# [20] = tested on: TNIK; set-up: species or system human, MV4-11 + K-562 + COLO205 + SK-N-BE2 + OVCAR-8; settings: read-out: apparent Kd; compound concentrations:100 nM and 1000 nM (sheet 'Samples'); n = 1
compound,measurement,setting,value
Lestaurtinib,potency estimated from few doses,[1],2240 nM
same,potency estimated from few doses,[2],1810 nM
same,potency estimated from few doses,[3],1580 nM
same,potency estimated from few doses,[4],1300 nM
same,potency estimated from few doses,[5],1150 nM
same,potency estimated from few doses,[6],769 nM
same,potency estimated from few doses,[7],1210 nM
COc1cc2ncn(-c3cc(OCC4CCCO4)c(C(N)=O)s3)c2cc1OC (centres unmarked) [GSK204607A],potency estimated from few doses,[8],614 nM
c1ccc(Oc2ccc(Nc3ccnc4ccc(-c5ccccn5)cc34)cc2)cc1 [GW407034X],potency estimated from few doses,[9],429 nM
CC1=C(C(=O)Nc2cc3cn[nH]c3cc2F)C(c2ccc(C(F)(F)F)cc2)CC(=O)N1 (centres unmarked) [GSK429286A],potency estimated from few doses,[10],2000 nM
COc1ccccc1-c1ccc2c(NC(=O)C3CC3)n[nH]c2n1 [SB-711239],potency estimated from few doses,[11],1190 nM
same,potency estimated from few doses,[12],1270 nM
O=C(Nc1n[nH]c2cc(-c3cccs3)ccc12)C1CC1 [SB-731284],potency estimated from few doses,[13],1850 nM
CO/N=C(\c1ccccc1)c1cnn(-c2ccccc2)c1N [RO1163374-000],potency estimated from few doses,[14],2210 nM
CCn1c(-c2nonc2N)nc2cnc(Oc3cccc(NC(=O)c4ccc(N(C)C)cc4)c3)cc21 [GSK248233A],potency estimated from few doses,[15],227 nM
Cc1cccc(-c2n[nH]cc2-c2ccc3ncccc3n2)n1 [GW786460X],potency estimated from few doses,[16],465 nM
same,potency estimated from few doses,[17],640 nM
same,potency estimated from few doses,[18],1.39 nM
same,potency estimated from few doses,[19],112 nM
same,potency estimated from few doses,[20],1720 nM
